Results published in ChEMBL document CHEMBL1961873, “Compounds: GSK PKIS; Assays: Nanosyn kinase panel” (2012).

What was measured:
[1] = target: Tyrosine-protein kinase SYK (Homo sapiens) (UniProt P43405); conditions: at 1 µM
[2] = target: T1, Tyrosine-protein kinase Tec (Homo sapiens) (UniProt P42680); conditions: at 0.1 µM
T1 sequence (whole entry): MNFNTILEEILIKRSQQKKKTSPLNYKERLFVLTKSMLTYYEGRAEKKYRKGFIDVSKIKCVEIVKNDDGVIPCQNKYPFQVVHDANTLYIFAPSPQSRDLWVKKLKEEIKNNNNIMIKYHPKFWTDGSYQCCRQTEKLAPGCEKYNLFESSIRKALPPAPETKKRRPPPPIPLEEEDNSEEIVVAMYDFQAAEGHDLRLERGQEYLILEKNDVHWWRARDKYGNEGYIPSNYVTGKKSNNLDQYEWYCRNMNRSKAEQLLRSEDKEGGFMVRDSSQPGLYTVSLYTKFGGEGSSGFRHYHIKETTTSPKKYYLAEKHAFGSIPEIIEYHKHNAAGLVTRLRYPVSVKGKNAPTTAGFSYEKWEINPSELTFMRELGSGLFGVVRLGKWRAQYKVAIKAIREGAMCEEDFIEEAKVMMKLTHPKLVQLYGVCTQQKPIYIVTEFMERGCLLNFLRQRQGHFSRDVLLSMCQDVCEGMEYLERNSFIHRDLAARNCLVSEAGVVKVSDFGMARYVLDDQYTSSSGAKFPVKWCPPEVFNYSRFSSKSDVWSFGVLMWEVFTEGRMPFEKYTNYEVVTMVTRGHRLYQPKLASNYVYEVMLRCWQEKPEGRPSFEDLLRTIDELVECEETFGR

[3] = target: T1, Tyrosine-protein kinase Tec (Homo sapiens); conditions: at 1 µM
[4] = target: Angiopoietin-1 receptor (Homo sapiens) (UniProt Q02763); conditions: at 0.1 µM
[5] = target: Angiopoietin-1 receptor (Homo sapiens) (UniProt Q02763); conditions: at 1 µM
[6] = target: T2, Non-receptor tyrosine-protein kinase TNK1 (Homo sapiens) (UniProt Q13470); conditions: at 0.1 µM
T2 sequence (whole entry): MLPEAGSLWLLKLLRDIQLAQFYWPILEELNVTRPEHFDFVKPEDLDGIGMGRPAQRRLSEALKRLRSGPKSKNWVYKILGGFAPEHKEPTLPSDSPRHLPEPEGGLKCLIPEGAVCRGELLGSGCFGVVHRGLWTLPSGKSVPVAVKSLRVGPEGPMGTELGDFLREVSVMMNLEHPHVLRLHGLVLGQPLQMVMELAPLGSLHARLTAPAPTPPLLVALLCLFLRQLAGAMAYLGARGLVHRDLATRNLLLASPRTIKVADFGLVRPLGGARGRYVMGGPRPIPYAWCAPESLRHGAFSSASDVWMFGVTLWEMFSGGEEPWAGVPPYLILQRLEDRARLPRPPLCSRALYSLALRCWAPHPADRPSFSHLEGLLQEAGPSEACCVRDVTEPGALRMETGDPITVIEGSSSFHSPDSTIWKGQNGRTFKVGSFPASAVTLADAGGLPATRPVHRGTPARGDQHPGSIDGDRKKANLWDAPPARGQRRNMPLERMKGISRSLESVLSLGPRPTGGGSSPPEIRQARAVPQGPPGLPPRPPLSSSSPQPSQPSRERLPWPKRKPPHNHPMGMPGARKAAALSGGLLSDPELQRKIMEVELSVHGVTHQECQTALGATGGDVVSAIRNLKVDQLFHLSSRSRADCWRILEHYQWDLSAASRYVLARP

[7] = target: T2, Non-receptor tyrosine-protein kinase TNK1 (Homo sapiens); conditions: at 1 µM
[8] = target: Activated CDC42 kinase 1 (Homo sapiens) (UniProt Q07912); conditions: at 0.1 µM
[9] = target: Activated CDC42 kinase 1 (Homo sapiens) (UniProt Q07912); conditions: at 1 µM
[10] = target: High affinity nerve growth factor receptor (Homo sapiens) (UniProt P04629); conditions: at 0.1 µM;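 note: each value is a mean of replicate percent inhibition readings against TRKA kinase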
Chain of High affinity nerve growth factor receptor (Homo sapiens) (P04629 33-796 limits assumed): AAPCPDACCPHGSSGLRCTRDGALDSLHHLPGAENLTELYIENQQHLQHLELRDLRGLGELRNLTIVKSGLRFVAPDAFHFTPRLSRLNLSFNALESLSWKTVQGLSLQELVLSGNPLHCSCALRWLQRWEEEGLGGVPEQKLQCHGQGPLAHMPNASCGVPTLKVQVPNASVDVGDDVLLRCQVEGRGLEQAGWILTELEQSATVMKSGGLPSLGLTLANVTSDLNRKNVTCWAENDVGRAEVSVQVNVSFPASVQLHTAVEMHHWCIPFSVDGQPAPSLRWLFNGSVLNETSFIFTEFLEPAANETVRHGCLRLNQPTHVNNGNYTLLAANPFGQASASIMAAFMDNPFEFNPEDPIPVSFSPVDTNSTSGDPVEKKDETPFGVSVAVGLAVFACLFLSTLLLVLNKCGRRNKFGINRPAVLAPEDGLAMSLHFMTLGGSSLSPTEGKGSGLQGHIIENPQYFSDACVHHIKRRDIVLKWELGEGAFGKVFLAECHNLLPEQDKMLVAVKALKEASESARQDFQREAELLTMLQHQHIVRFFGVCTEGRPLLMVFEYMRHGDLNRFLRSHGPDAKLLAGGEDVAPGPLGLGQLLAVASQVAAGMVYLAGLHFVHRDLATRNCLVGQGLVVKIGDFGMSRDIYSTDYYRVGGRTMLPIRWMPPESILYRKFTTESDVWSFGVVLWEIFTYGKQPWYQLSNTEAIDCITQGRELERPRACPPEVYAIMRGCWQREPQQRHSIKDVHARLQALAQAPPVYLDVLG

Chain of Activated CDC42 kinase 1 (Homo sapiens) (Q07912 whole entry, looked up): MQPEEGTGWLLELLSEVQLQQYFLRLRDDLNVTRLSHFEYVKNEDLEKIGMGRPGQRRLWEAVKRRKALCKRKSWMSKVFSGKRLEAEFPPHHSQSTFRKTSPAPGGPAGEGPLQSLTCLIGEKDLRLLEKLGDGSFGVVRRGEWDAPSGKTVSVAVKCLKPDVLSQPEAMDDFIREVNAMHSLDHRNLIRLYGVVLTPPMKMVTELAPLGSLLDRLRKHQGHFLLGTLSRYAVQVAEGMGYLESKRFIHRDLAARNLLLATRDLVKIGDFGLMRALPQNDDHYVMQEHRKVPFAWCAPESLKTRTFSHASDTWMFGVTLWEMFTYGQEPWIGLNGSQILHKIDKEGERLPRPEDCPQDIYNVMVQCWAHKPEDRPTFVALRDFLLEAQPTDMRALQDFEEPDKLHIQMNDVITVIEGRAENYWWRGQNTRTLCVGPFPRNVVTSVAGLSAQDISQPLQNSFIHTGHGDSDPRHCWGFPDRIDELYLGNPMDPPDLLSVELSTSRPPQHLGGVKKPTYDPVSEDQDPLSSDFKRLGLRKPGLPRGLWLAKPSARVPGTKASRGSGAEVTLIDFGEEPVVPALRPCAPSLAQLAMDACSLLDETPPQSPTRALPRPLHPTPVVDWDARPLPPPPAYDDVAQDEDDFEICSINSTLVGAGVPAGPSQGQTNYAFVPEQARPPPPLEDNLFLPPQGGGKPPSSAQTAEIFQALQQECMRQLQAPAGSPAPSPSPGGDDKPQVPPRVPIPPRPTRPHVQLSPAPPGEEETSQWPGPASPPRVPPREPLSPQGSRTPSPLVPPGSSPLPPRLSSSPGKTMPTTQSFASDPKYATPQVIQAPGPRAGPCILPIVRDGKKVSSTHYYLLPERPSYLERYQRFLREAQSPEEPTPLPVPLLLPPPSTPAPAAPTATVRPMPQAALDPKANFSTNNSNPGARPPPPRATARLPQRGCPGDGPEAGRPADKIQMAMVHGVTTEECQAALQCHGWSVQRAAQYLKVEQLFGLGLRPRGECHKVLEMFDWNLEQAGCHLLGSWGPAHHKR
Chain of Angiopoietin-1 receptor (Homo sapiens) (Q02763 whole entry): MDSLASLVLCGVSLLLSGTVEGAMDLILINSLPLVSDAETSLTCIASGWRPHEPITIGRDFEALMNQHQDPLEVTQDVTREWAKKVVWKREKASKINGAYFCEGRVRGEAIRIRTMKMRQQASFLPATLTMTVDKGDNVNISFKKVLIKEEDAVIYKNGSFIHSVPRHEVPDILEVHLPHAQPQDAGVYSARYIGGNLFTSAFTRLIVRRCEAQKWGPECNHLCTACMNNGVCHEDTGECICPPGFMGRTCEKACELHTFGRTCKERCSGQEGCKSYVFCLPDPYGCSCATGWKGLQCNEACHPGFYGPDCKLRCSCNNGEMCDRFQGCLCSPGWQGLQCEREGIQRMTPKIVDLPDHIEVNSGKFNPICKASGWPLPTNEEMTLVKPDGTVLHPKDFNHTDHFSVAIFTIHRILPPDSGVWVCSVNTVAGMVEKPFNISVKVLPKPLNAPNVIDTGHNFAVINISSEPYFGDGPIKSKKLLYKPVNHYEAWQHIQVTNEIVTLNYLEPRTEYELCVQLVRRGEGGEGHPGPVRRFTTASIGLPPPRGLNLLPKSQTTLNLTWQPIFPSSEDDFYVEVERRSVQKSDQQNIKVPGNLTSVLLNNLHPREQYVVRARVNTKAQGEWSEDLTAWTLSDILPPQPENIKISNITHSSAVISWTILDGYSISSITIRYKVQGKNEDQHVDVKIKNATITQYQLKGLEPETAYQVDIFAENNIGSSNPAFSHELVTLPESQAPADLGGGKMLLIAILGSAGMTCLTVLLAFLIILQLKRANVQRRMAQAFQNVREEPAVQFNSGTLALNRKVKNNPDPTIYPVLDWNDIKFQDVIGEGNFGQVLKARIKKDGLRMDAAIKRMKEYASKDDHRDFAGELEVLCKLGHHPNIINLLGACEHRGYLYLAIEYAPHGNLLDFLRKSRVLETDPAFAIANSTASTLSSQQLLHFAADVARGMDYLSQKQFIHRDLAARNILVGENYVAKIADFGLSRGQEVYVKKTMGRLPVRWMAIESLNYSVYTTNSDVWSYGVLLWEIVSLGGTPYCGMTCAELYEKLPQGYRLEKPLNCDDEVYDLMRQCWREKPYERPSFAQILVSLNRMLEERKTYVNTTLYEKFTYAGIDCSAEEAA

SMILES | inhibition [1] | inhibition [2] | inhibition [3] | inhibition [4] | inhibition [5] | inhibition [6] | inhibition [7] | inhibition [8] | inhibition [9] | inhibition [10]
CC(C)c1ccc(Nc2nccc(-c3cnn4ncccc34)n2)cc1 | 9.02% | 2.28% | 7.14% | 2.92% | 4.32% | 5.68% | 49.3% | 0.39% | 2.14% | 3.65%
NC(=O)c1sc(-n2cnc3ccccc32)cc1OCc1ccccc1Br | -0.37% | 4.6% | 4.76% | 2% | 6.42% | 2.8% | 18.9% | 0.68% | 1.87% | 1.54%
Cc1cc(Cl)cc2c1NC(=O)C2=NNc1ccc(S(N)(=O)=O)cc1 | 0.95% | 2.23% | 1.43% | 2.08% | 2.32% | -0.6% | 7.55% | 0.54% | 1.92% | -1.82%
O=C1Nc2ccccc2/C1=C/Nc1ccc2[nH]c(=O)[nH]c2c1 | -5.15% | 9.34% | 13.8% | 5.76% | 9.19% | 4.65% | 21.3% | 1.41% | 4.86% | 11.6%
NC(=O)c1cccc(Nc2nccc(Nc3cccc(F)c3)n2)c1 | -2.49% | 6.51% | 34.3% | 1.74% | 10.1% | 6.18% | 44.3% | 2.29% | 22.2% | 1.89%
NS(=O)(=O)c1cccc(-c2cc3ccncc3cc2OCc2ccccc2)c1 | -1.17% | 5.34% | 8.79% | 4.31% | 7.65% | 1.24% | 4.7% | 0.71% | 1.65% | 1.41%
C[C@@H](Oc1cc(-n2cnc3ccc(OCC4CCN(C)CC4)cc32)sc1C(N)=O)c1ccccc1C(F)(F)F | 0.25% | -1.52% | -0.1% | 5.78% | 32.4% | 3.21% | 30.3% | 5.42% | 46.1% | -0.37%
CCn1c(-c2nonc2N)nc2c(C#CC(C)(C)O)nc(OCCNC)cc21 | 0.91% | 5.49% | 3.22% | 2.67% | 6.8% | 0.64% | 3.22% | 0.83% | 1.43% | 3.54%
COc1ccc2ncnc(Nc3ccc(OCc4ccccc4)cc3)c2c1 | -1.05% | 2.8% | 4.49% | 2.79% | 5.45% | 2.34% | 12.3% | 0.68% | 1.66% | 0.33%
NS(=O)(=O)c1ccc(-c2cc3ccncc3cc2OCc2ccccc2)cc1 | 0.64% | 2.94% | 4.44% | 1.38% | 3.06% | 3.48% | 16% | 0.6% | 2.21% | 4.15%
Oc1cccc(-c2nc(-c3ccccc3)[nH]c2-c2ccncc2)c1 | 1.53% | 5.02% | 9.92% | 3.23% | 15.7% | 3.62% | 12.3% | 1.47% | 2.85% | 3.43%
OCc1ccc(-c2nc(-c3ccccn3)c(-c3ccc4c(c3)OCO4)[nH]2)cc1 | -0.31% | 7.61% | 11.1% | 2.48% | 6.23% | 5.37% | -4.68% | 1.72% | 2.78% | 3.27%
CC(C)c1ccc2c(c1)NC(=O)/C2=N/Nc1ccc(S(N)(=O)=O)cc1 | 1.53% | 1.22% | 3.98% | 1.55% | 3.02% | 2.2% | 9.9% | 0.13% | 4.69% | 3.96%
Cc1ccc(C(=O)NC2CC2)cc1-c1ccc2[nH]ncc2c1 | -0.05% | -3.67% | -3.15% | 0.34% | 3.3% | -1.01% | 4.02% | -0.76% | 2.48% | 1.88%
Cc1ccc2c(-c3ccnc(Nc4cccc(C(F)(F)F)c4)n3)c(-c3ccccc3)nn2n1 | -5.34% | 8.8% | 38.3% | 3.55% | 8.11% | 2.78% | 19.5% | 0.98% | 2.35% | 1.79%
COC(=O)Nc1nc2cc(Oc3ccc(NC(=O)Nc4cccc(Br)c4)cc3)ccc2[nH]1 | 0.53% | 4.37% | 3.43% | 31.3% | 54% | 3.04% | 8.8% | 0.29% | 0.1% | 28.4%
COc1cccc(-n2nc(C)c3c(N/N=C(\C)c4ccncc4)ncnc32)c1 | 2.38% | 1.82% | 3.53% | 0.73% | 2.25% | -1.41% | 0.13% | -0.22% | 0.84% | 0.99%

SMILES | inhibition [1] | inhibition [2] | inhibition [3] | inhibition [4] | inhibition [5] | inhibition [6] | inhibition [7] | inhibition [8] | inhibition [9] | inhibition [10]
Nc1nccc(-c2c(-c3ccc(F)cc3)nn3cc(C(F)(F)F)ccc23)n1 | -1.5% | 0.64% | 4.1% | 1.2% | 3.87% | 2.37% | -0.22% | -0.73% | 0.6% | -2.97%
C[C@@H](Oc1cc(-n2cnc3ccc(OC[C@@H](O)CO)cc32)sc1C(N)=O)c1ccccc1Cl | 0.64% | -0.35% | -0.09% | 2.55% | 14.6% | -0.47% | 18.2% | -0.26% | 2.04% | 0.33%
c1ccc(Nc2ncc(-c3ccccc3)o2)cc1 | 3.14% | 4.25% | 8.61% | 3.52% | 3.99% | 5.05% | 9.74% | 1.38% | 0.93% | 0.26%
CN(C)CCCn1c(-c2nonc2N)nc2cnccc21 | 0.37% | 4% | 4.06% | 0.92% | 1.59% | 1.08% | -3.93% | 0.54% | 0.77% | 1.3%
Cc1ccc2c(-c3ccnc(Nc4ccc5c(c4)OCCO5)n3)c(-c3ccc(C(F)(F)F)cc3)nn2n1 | -4.13% | -0.12% | 3.34% | -0.68% | 6.26% | -0.74% | 2.22% | -0.07% | 0.6% | -1.98%
CN(C)C(=O)O[C@@H]1CN[C@@H](C#Cc2cc3ncnc(Nc4ccc(OCc5cccc(F)c5)c(Cl)c4)c3s2)C1 | 0.74% | 2.88% | 6.39% | 1.52% | 4.73% | 0.44% | 8.64% | -0.35% | -0.22% | -3.09%
c1ccc(Cc2nc3ccc(Nc4ncnc5ccccc45)cc3[nH]2)cc1 | -0.79% | 4.4% | 8.08% | 2.5% | 5.58% | 1.92% | 11.4% | 1.45% | 3.26% | 2.77%
CCn1c(-c2nonc2N)nc2ccc(F)cc21 | -1.93% | 6.29% | 3.97% | 2.7% | 1.79% | 7.71% | 9.97% | 1.53% | 3.08% | 2.92%
COc1cc2ncnc(Nc3ccc4c(cnn4Cc4ccccc4)c3)c2cc1OC | 0.48% | 3.95% | 17.7% | 4.78% | 10.2% | 7.1% | 35.6% | 0.51% | 4.91% | 0.45%
COc1cc2ncn(-c3cc(OCc4ccccc4S(C)(=O)=O)c(C#N)s3)c2cc1OC | -2.95% | 7.94% | 35.5% | 5.63% | 14.6% | 38.6% | 77.9% | 6.02% | 38% | 5.48%
CCS(=O)(=O)c1ccc(OC)c(Nc2nccc(N(C)c3ccc4c(C)n[nH]c4c3)n2)c1 | -6.17% | 4.3% | 27% | 6.69% | 46.3% | 40% | 82.5% | 2.32% | 22.8% | 2.86%
Cc1nc(-c2ccccc2)n2nc(NCCCN3CCOCC3)ncc12 | 3.52% | 2.69% | 3.32% | 4.19% | 5.74% | 1.98% | 2.53% | 0.58% | 1.15% | 0.31%
Nc1nccc(-c2c(-c3ccc(F)cc3)ncn2CCCN2CCOCC2)n1 | -0.03% | 3.86% | 3.98% | 8.3% | 8.42% | 1.92% | 5.56% | 0.21% | 1.33% | -0.29%
CCOc1nccc2c1nc(-c1nonc1N)n2CC | 1.57% | 3.96% | 5.87% | 2.25% | 8.59% | 2.63% | 20.1% | 3.04% | 7.54% | -1.22%
COc1cccc(-n2ncc3c(N/N=C/c4ccc(S(C)(=O)=O)cc4)ncnc32)c1 | -1.66% | -0.19% | 10.4% | 7.64% | 31.4% | 10.4% | 20% | 1.34% | 1.96% | 4.94%
Cc1ccc2c(c1)/C(=N/Nc1ccc(S(N)(=O)=O)cc1)C(=O)N2 | -2.83% | 1.52% | 4.33% | -0.15% | 2.63% | -2.23% | 3.63% | -0.48% | -0.62% | -1.8%
